PubChem BioAssay (NCATS)
Results filed as inconclusive are left out. Calls of active or inactive are those of the source. Unless noted, calls follow the shape of the dose curve; as a rule, active = well fitted curve in either direction with a large enough effect (not every such curve was filed as active); inconclusive = small, poorly fitted or top-dose-only effect, or another doubt; inactive = flat fitted curve, though single readings scatter.

Legend:
[1] = AP1 Signaling Pathway (AID 357); details: ME-180 (cervical carcinoma) AP-1-bla reporter, EGF-induced, beta-lactamase ratio, 5 h; at 17.2 µM (top of the series) unless noted; also: % is scaled to controls: 0 for no effect and ±100 for the full control effect
In short: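 AP-1-bla ME-180 cells with beta-lactamase reporter under AP-1 response element, stimulated with EC50 EGF; compounds titrated, 5 hours at 37 degrees Celsius. CCF4 read at 460/530 nm ratio; positive and negative modulators judged by AC50.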

[2] = NFAT Signaling Pathway (AID 444); details: Jurkat NFAT-bla M1, carbachol, beta-lactamase ratio, 5 h; at 17.2 µM (top of the series) unless noted;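 also: carbachol stimulus at about its EC50 of 1 µM final; % is scaled to controls: 0 for no effect and ±100 for the full control effect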
In short: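 Jurkat cells with NFAT-driven β-lactamase reporter and co-expressed M1 receptor, stimulated with carbachol (final 1 uM, ~EC50), compound titration, 5 h at 37 °C. CCF4 loaded 1 h at RT; 460/530 nm ratio gave %activity and AC50.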

[3] = biological target: Glucocorticoid receptor (Homo sapiens) (UniProt P04150); assay: GR-GFP Redistribution (AID 450;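 active = compounds whose dose series gives a full or clear partial fitted curve of increased nuclear translocation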; also: potency is read from the fitted curve at half-maximal effect)
Sequence of Glucocorticoid receptor (Homo sapiens) (P04150 whole entry, looked up, the tested form may be a part): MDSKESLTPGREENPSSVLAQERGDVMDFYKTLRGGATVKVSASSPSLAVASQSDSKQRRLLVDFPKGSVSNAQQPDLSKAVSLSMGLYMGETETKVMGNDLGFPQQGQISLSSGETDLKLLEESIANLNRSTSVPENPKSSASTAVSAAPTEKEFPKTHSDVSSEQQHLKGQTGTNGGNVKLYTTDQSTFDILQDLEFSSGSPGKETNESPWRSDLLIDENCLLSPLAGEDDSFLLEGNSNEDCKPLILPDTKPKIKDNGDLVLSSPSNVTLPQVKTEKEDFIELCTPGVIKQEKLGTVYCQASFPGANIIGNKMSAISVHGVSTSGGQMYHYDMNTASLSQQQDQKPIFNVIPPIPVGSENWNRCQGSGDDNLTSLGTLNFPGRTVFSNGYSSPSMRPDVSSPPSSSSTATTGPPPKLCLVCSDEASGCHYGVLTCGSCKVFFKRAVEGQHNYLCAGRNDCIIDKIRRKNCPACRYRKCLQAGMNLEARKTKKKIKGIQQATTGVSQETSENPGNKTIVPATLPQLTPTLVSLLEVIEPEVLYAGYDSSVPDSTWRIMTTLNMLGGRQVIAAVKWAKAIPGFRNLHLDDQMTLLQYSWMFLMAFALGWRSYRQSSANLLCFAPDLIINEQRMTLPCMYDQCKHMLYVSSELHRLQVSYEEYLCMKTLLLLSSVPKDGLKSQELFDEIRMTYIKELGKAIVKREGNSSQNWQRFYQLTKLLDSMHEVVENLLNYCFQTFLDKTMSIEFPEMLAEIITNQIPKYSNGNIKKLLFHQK

[4] = biological target: Glucocorticoid receptor (Homo sapiens) (UniProt P04150); assay: GR-EFC Redistribution (AID 451; calls by dose curve; also: potency is read from the fitted curve at half-maximal effect); details: CHO-K1 GR-EFC translocation, beta-gal luminescence, 2 h
In short: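 CHO-K1 cells expressing nuclear EA and GR-ED fragments of b-gal; compounds titrated up to 46 uM final, 2 h at 37 C. GR nuclear translocation read as complemented b-gal luminescence after 1 h RT detection.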

[5] = biological target: Mitogen-activated protein kinase 10 (Mus musculus) (UniProt Q61831); assay: JNK3 AlphaScreen Assay (AID 530);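 also: kinase came from lysate of stimulated human HepG2 cells; signal reports phosphorylation of biotinylated GST-cJun 1-79 at Ser73 with 10 µM ATP; % is scaled to controls: 0 for no effect and ±100 for the full control effect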
In short: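 Activity was read by AlphaScreen after JNK3-containing HepG2 lysate (cytokine pre-activated) phosphorylated biotinylated GST-cJun with 10 uM ATP at room temperature. Phospho-Ser73 cJun antibody with Protein-A acceptor beads provided detection.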

[6] = biological target: 3',5'-cyclic-AMP phosphodiesterase 4B (Homo sapiens) (UniProt Q07343); assay: qHTS Assay for Inhibitors of PDE-IV (AID 607; active = well fitted activation curve with a large enough effect in the main read-out, with a control signal flat, not every such curve was filed as active; also: % of control where 0% means no effect)
Sequence of 3',5'-cyclic-AMP phosphodiesterase 4B (Homo sapiens) (Q07343 whole entry, looked up): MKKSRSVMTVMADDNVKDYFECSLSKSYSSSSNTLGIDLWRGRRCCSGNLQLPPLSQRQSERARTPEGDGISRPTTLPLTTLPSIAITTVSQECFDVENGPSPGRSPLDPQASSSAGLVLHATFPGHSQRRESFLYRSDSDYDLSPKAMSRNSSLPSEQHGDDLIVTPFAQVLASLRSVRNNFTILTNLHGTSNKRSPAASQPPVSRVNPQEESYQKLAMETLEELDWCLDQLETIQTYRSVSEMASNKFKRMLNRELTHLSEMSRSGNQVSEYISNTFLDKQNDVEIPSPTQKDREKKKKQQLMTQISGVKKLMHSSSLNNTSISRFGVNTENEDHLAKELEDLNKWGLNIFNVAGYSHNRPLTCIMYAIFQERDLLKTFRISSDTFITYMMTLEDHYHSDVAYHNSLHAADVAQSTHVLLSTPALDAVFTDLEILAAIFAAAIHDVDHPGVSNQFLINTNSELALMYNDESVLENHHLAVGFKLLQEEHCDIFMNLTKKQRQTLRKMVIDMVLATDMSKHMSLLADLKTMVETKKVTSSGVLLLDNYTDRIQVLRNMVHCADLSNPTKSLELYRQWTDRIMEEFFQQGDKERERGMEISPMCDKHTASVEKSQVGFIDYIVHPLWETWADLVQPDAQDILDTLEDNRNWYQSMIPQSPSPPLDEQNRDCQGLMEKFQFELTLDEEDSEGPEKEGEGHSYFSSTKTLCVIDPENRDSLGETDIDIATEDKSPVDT
In short: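 ACTOne HEK293 cells carry a modified cAMP-gated CNG channel and express endogenous PDE4; plated 1000 cells/well, compounds up to 22.9 uM final. Membrane-potential dye fluorescence (ex 535/em 590) was read; parental cells received 10 uM forskolin + 100 uM RO 20-1724.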

[7] = biological target: Guanine nucleotide-binding protein G(i) subunit alpha-1 (Homo sapiens) (UniProt P63096); assay: qHTS Assay for Inhibitors of RGS12 GoLoco Motif Activity (Green Fluorophore) (AID 879; active = well fitted curve in the direction sought with a large enough effect; an effect the other way counts as inactive or inconclusive;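 also: 0% = labeled peptide with Gαi1 and full inhibition = labeled peptide alone without protein; negative values mean loss of peptide binding seen as reduced polarization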)
Sequence of Guanine nucleotide-binding protein G(i) subunit alpha-1 (Homo sapiens) (P63096 whole entry, looked up): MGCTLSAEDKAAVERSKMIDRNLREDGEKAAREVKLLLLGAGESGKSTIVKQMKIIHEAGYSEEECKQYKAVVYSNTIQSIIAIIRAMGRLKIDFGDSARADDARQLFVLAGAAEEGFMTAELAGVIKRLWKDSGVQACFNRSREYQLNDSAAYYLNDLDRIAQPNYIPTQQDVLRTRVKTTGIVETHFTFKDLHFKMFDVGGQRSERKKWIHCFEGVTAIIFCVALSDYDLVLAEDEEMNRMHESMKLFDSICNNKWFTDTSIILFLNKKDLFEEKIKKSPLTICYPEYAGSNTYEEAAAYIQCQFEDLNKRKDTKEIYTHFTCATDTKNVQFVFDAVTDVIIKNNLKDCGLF
In short: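 A drop in FITC polarization marked displacement of the FITC-tagged RGS12 GoLoco peptide (10 nM) from Gαi1 (50 nM). Compounds were incubated 10 min at room temperature in Tris pH 7.5 buffer containing 150 mM NaCl, 0.1 mM GDP and 0.05% NP40; unlabeled peptide titration served as control.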

[8] = qHTS Assay for Identification of Small Molecule Agonists for Thrombopoietin (TPO) Signaling Pathway (AID 917; active = well fitted curve in the direction sought with a large enough effect; an effect the other way counts as inactive or inconclusive; also: % is scaled to controls: 0 for no effect and ±100 for the full control effect)
In short: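 Stimulation at the TPO EC50 (26 pM final) was used to detect activators. Ba/F3 mouse cells bearing human TPO receptor and a luciferase reporter under the Glycoprotein IIb promoter were exposed to compounds for 24 hrs at 37 C.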

[9] = biological target: Muscarinic acetylcholine receptor M1 (Rattus norvegicus) (UniProt P08482); assay: qHTS Assay for Antagonists of Acetylcholine Muscarinic M1 Receptor: Kinetic Measurement of Intracellular Calcium Response (AID 943; active = well fitted curve in the direction sought with a large enough effect; an effect the other way counts as inactive or inconclusive;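 also: Fluo-4 calcium signal as peak divided by basal fluorescence over 4 min; nearly all actives have a fitted effect of over 75% in size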)
Sequence of Muscarinic acetylcholine receptor M1 (Rattus norvegicus) (P08482 whole entry, looked up): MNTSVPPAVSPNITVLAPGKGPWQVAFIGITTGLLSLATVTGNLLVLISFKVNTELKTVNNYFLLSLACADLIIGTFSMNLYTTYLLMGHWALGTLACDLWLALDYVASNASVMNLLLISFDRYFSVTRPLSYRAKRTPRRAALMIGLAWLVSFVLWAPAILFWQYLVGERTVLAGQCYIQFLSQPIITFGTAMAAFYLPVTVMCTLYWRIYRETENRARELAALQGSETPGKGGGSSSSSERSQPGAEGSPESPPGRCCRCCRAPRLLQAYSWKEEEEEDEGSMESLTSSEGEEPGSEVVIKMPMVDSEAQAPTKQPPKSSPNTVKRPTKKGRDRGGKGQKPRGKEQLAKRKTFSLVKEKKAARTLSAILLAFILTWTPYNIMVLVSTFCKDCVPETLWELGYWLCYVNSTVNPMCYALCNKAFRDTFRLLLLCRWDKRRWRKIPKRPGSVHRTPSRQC
In short: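 Antagonism measured as reduction of carbachol-evoked (EC80, 100 nM final) calcium flux in rat M1-CHO cells after 10 min compound exposure. Fluo-4 signal read kinetically; ratio of maximal to basal fluorescence.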

[10] = biological target: Muscarinic acetylcholine receptor M1 (Rattus norvegicus) (UniProt P08482); assay: qHTS Assay for Antagonists of Acetylcholine Muscarinic M1 Receptor: Measurement of IP-One Response (AID 944; active = well fitted curve in the direction sought with a large enough effect; an effect the other way counts as inactive or inconclusive; also: nearly all actives have a fitted effect of over 75% in size)
In short: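 IP1 accumulation measured via TR-FRET between d2-IP1 and Eu-cryptate anti-IP1 antibody after carbachol (200 nM, EC80) stimulation for 30 min; rat M1-transfected CHO cells received compound 10 min before agonist.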

[11] = biological target: Pyruvate kinase (Leishmania mexicana) (UniProt Q27686); assay: qHTS Validation Assay for Inhibitors of Leishmania Mexicana Pyruvate Kinase (AID 945; active = well fitted curve in the direction sought with a large enough effect; an effect the other way counts as inactive or inconclusive;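 also: 0% = DMSO only neutral control wells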)
Sequence of Pyruvate kinase (Leishmania mexicana) (Q27686 2-499 E452W): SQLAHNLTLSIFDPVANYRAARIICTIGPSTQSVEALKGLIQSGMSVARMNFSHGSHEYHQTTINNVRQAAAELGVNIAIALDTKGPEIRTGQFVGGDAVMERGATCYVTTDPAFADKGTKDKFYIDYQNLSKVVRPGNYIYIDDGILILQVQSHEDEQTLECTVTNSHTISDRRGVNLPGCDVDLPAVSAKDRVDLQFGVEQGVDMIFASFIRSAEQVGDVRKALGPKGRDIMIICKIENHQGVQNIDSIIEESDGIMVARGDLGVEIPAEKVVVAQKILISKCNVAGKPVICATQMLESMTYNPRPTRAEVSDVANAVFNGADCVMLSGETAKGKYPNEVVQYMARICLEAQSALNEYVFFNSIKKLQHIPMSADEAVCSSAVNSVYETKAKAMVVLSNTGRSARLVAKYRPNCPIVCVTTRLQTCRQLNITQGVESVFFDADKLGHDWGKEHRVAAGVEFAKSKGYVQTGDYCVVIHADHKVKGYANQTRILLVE
In short: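 Eight-point qHTS titrations in triplicate, data normalized to DMSO neutral control. Reaction: 0.2 nM LmPYK E451W mutant, 0.5 mM PEP, 0.1 mM ADP, 7 mM MgCl2, pH 7.2, one hour at room temperature; luminescent ATP detection.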

[12] = biological target: Pyruvate kinase PKM (Homo sapiens) (UniProt P14618); assay: qHTS Assay for Activators of Human Muscle Pyruvate Kinase (AID 954; active = well fitted curve in the direction sought with a large enough effect, not every such curve was filed as active;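 also: 0% = uninhibited enzyme and -100% = no enzyme or full thiadiazolimine inhibition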)
Sequence of Pyruvate kinase PKM (Homo sapiens) (P14618 whole entry, looked up): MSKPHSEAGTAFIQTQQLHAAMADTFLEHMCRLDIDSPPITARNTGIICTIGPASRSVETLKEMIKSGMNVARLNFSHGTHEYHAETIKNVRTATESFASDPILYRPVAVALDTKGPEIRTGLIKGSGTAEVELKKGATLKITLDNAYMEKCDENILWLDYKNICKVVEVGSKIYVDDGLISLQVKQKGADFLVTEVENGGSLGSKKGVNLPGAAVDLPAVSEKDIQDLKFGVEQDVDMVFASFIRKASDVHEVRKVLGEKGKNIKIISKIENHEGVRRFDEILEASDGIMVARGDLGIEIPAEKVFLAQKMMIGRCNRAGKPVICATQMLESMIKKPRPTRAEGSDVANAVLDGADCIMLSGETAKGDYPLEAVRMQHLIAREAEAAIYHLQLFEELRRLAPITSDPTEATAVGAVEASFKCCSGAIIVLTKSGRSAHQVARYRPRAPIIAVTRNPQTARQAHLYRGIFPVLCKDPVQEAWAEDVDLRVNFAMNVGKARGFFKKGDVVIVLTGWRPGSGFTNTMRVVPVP
In short: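 A coupled luminescent readout tracked ATP made from ADP by purified PKM2. Final conditions included 0.1 nM enzyme, PEP and ADP at 0.5 and 0.1 mM, pH 7.2 imidazole buffer with BSA, and a one-hour room-temperature reaction.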

[13] = biological target: Alpha-galactosidase A (Homo sapiens) (UniProt P06280); assay: Counterscreen for Glucocerebrosidase Inhibitors: qHTS Assay for Human alpha-Galactosidase at pH 4.5 (AID 992; active = well fitted curve in the direction sought with a large enough effect; an effect the other way counts as inactive or inconclusive; also: 0% is about no effect)
Sequence of Alpha-galactosidase A (Homo sapiens) (P06280 whole entry, looked up): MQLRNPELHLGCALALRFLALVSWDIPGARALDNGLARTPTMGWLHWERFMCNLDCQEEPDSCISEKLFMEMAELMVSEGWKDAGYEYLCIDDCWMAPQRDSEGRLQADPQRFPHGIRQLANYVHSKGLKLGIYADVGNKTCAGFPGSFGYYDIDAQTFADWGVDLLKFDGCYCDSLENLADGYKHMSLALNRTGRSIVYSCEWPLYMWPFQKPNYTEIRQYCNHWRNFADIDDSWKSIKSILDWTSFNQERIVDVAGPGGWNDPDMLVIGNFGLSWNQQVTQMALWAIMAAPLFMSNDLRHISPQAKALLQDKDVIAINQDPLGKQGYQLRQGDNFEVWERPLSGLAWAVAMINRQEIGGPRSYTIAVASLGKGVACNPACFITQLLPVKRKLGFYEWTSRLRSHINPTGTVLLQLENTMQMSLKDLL
In short: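 Citrate buffer pH 4.5, Tween-20 0.005%. Enzyme 2 nM, substrate 80 uM, 20 min RT. Stop pH 10. Fluorescence Ex 365/Em 440. AC50 by Hill fit.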

[14] = biological target: alpha-glucosidase (Oryza sativa, rice) (UniProt Q653V4); assay: Counterscreen for Glucocerebrosidase Inhibitors: qHTS Assay for Rice alpha-Glucosidase at pH 5.0 (AID 997; active = well fitted curve in the direction sought with a large enough effect; an effect the other way counts as inactive or inconclusive;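 also: 0% = full activity with enzyme and -100% = basal without enzyme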)
In short: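 Endpoint fluorogenic assay at pH 5.0: compounds (0.7 nM to 77 uM) titrated against 4 nM rice enzyme and 400 uM 4-MU-alpha-glucoside for 20 min at room temperature; NaOH/glycine stop, read ex 365/em 440 nm, Hill-fitted AC50.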

Cn1c(=O)cc(NCc2ccccc2)[nH]c1=O
inactive: activity change, negative = inhibition [1] 15% | activity change, negative = inhibition [2] -6.77% | Potency [3] > 20.6 µM

COc1ccc(CCCNC(=O)CC#N)cc1OC
inactive: activity change, negative = inhibition [1] 13.8% | activity change, negative = inhibition [2] -4.61% | Potency [3] > 20.6 µM

CC(C)(C)OC(=O)N1CC=C2C(C#N)=C(N)C(C#N)(C#N)[C@H](c3cccnc3)[C@H]2C1
inactive: activity change, negative = inhibition [1] 3.85% | activity change, negative = inhibition [2] 4.36% | Potency [3] > 20.6 µM

CCCCCCCCCC(=O)N[C@@H](CN1CCOCC1)[C@@H](O)c1ccccc1
inactive: activity change, negative = inhibition [1] 5.88% [at 38 µM] | activity change, negative = inhibition [2] 1.34% [at 38 µM] | Potency [3] > 46 µM | Potency [4] > 46 µM | Potency [5] | Potency [6] | outcome [7] | Potency [8] | Potency [9] | Potency [10] | Potency [11] | outcome [12] | outcome [13] | outcome [14]

CN(C)c1ccc(O)c2c1CC1CC3[C@@H](N(C)C)C(=O)C(C(N)=O)=C(O)[C@]3(O)C(=O)C1=C2O (stereo not given in full)
inactive: activity change, negative = inhibition [1] 6.78% | activity change, negative = inhibition [2] 8.29% | Potency [3] > 20.6 µM

CCOc1cc(C2Nc3ccccc3C(=O)N2c2ccccc2OC)ccc1O (stereo not given)
inactive: activity change, negative = inhibition [1] 18.3% | activity change, negative = inhibition [2] 6.73% | Potency [3] > 20.6 µM

O=C(COc1ccccc1)Nc1ccc(-c2nnc(-c3ccco3)o2)cc1
inactive: activity change, negative = inhibition [1] 6.06% | activity change, negative = inhibition [2] 7.57% | Potency [3] > 20.6 µM

CSc1nc(N2CCCC2)c2c(c1C#N)CC(C)(C)OC2
inactive: activity change, negative = inhibition [1] -20.7% | activity change, negative = inhibition [2] -19.8% | Potency [3] > 20.6 µM

COc1cc(C(=O)NCC(=O)n2nc(C)cc2C)cc(OC)c1OC
inactive: activity change, negative = inhibition [1] 0.479% | activity change, negative = inhibition [2] -4.87% | Potency [3] > 20.6 µM

COC(=O)c1ccc(C2NC(C(=O)O)CS2)cc1 (stereo not given)
inactive: activity change, negative = inhibition [1] 5.95% | activity change, negative = inhibition [2] 6.25% | Potency [3] > 20.6 µM

CCCCOC(=O)CSc1nc(N)c(C#N)c(-c2ccc(OC)cc2)c1C#N
inactive: activity change, negative = inhibition [1] -13.6% | activity change, negative = inhibition [2] -0.768% | Potency [3] > 20.6 µM

CCc1ccc(NC(=O)CSC2=C(C#N)C(c3ccc4c(c3)OCO4)CC(=O)N2)cc1 (stereo not given)
inactive: activity change, negative = inhibition [1] -19.8% | activity change, negative = inhibition [2] -5.09% | Potency [3] > 20.6 µM

CCn1cc(C(=O)NCc2ccccn2)c(=O)c2cc(F)c(N3CCN(C)CC3)cc21
inactive: activity change, negative = inhibition [1] -1.53% | activity change, negative = inhibition [2] -29.8% | Potency [3] > 20.6 µM
